Assay results published in PubChem BioAssay AID922 (National Center for Advancing Translational Sciences (NCATS), 2007).
Records with an inconclusive call do not appear. Active and inactive are the calls of the source. Calls follow the shape of the dose curve; as a rule, active = well fitted inhibition curve with a large enough effect in the signal ratio, with a control signal flat; inconclusive = small, poorly fitted or top-dose-only effect, or effect the other way; inactive = flat fitted curve, though single readings scatter; the % refers to the signal ratio.

Assay: Confirmation Concentration-Response Assay for Identification of Small Molecule Antagonists of Stat Signaling Pathway
Conditions: SIE-bla cells, IL-6 stimulated, beta-lactamase ratio, 5 h; series mostly up to 38.3 µM
From the text: NIH Molecular Libraries Screening Centers Network [MLSCN] NIH Chemical Genomics Center [NCGC] MLSCN Grant: None NCGC Assay Overview: This assay is a retest of actives identified from the Stat signaling pathway assay (PubChem AID 446). The Stat assay is cell-based and measures Interleukin 6 (IL-6) mediated modulation of a beta-lactamase reporter gene controlled by a STAT inducible element (SIE-bla cells, Invitrogen). IL-6 is a cytokine that signals via the JAK/STAT pathway and is implicated in cancer and inflammation. SIE-bla cells are induced by IL-6 at 40 pM EC50 and inhibited by the pan JAK inhibitor, 2-(1,1-Dimethylethyl)-9-fluoro-3,6-dihydro-7H-benz[h]-imidaz[4,5-f]isoquinolin-7-one, at approximately 10 nM IC50. Plated cells were incubated overnight and on the following day, stimulated with 40 pM IL-6 for 5 hrs. The assay was stimulated with an EC50 of IL-6 to retest inhibitors of STAT signaling.
NCGC Assay Protocol Summary: Cells were trypsinized, washed in assay medium (AM, OPTI MEM with 0.5% fetal bovine serum, 0.1 mM nonessential amino acids, 1 mM sodium pyruvate, 10mM HEPES pH 7.3, 100U/ml penicillin, and 100 ug/ml streptomycin) and suspended at […] in AM. Approximately 2500 cells in 5 uL/well was dispensed into 1536-well plates and the cells were incubated overnight at 37 C. 23 nL of compound were delivered by a pin tool and 1 uL of IL-6 (40 pM final concentration in AM) was added. After plates were incubated at 37 C for 5 hrs, 1uL of detector mix (LiveBLAzerTM, Invitrogen) was added, the plates incubated at room temperature for 2.5 hrs, and fluorescence intensity at 460 and 530 nm emissions was measured at 405 nm excitation by an Envision (Perkin Elmer).

Potency, active:
COc1cc(/C=C\C(=O)N2CCCCC2=O)cc(OC)c1OC 12.6 µM
Cn1c(NCc2ccccc2)nc2c1c(=O)n(Cc1ccc(Br)cc1)c(=O)n2C 15.8 µM
C=C1C(=O)O[C@@H]2[C@@H]1CC/C(C)=C\CC[C@@]1(C)O[C@H]21 25.1 µM
O=C1Nc2ccc(I)cc2/C1=C/c1cc(Br)c(O)c(Br)c1 12.6 µM
CSc1ncnc2c1ncn2CC(=O)[C@H]1CC[C@H]2[C@H]3CCC4=CC(=O)CC[C@@]4(C)[C@@H]3CC[C@@]12C 2.51 µM
CCOC(=O)c1[nH]c2cc3c(cc2c1NC(=O)CN1CCc2ccccc2C1)OCO3 15.8 µM
NCCSc1nc2ccccc2s1 7.94 µM
CC1CCN(CC[S-])CC1.O.O.[Cl][Pt] 25.1 µM
C=C1C(=O)O[C@@H]2[C@H]3O[C@]3(C)CCC=C(C)CC[C@@H]12 7.94 µM
OCc1ccncc1.OCc1ccncc1.[Cl][Pt]([Cl])([Cl])[Cl] 10 µM
COc1cccc2c1[C@H](CO)N1[C@H](C#N)[C@@H]3C[C@H](C(=O)O)[C@@H]([C@@H]1C2)N3C 10 µM
CN(C)S(=O)(=O)c1ccc2c(c1)/C(=C/c1cc3c([nH]1)CCCC3)C(=O)N2 2.51 µM
O=C(O)c1c(Br)c(Br)c(Br)c(Br)c1C1c2ccc(O)cc2Oc2cc(O)ccc21 7.94 µM
COc1ccc(C[C@@H]2C(=O)N[C@H](C)C(=O)N(C)[C@@H]3Cc4ccc(cc4)Oc4cc(ccc4O)C[C@H](C(=O)N[C@@H](C)C(=O)N[C@H](C)C(=O)N2C)N(C)C3=O)cc1 0.199 µM
CCCCSc1nc(N)c(C#N)c(-c2cccs2)c1C#N 15.8 µM
O=C(Nc1ccc(N2CCN(C(=O)c3ccccc3)CC2)c(Cl)c1)c1ccc(Br)o1 10 µM
O=C(O)CCc1c2ccc(=O)c(O)c-2oc2c(O)c(O)ccc12 10 µM
NS(=O)(=O)c1ccc(N=Nc2cc3ccccc3c(C(=O)O)c2O)cc1 6.31 µM
O=C1C(SCCO)=C(SCCO)C(=O)c2ccccc21 6.31 µM

Potency, inactive:
CCN(CC)CCNC(=O)c1cc(S(C)(=O)=O)ccc1OC
CCC(=O)Nc1nc(C)c(Oc2ccccc2)c(=O)[nH]1
ClC(=Nc1cccc2ccccc12)N(c1ccccc1)c1ccccc1
OC[C@@H]1CCC[C@H](n2cnc3c(=S)nc[nH]c32)O1
